Screening results: PubChem BioAssay, National Center for Advancing Translational Sciences (NCATS)
Shown are actives, neighbours in structure and some others; about 4.6% of the full set was active somewhere.
TRHR PAM – allosterically enhances the human TRH receptor | P34981 | TRHR cells, fluo-8 calcium fluorescence, EC20 TRH enhancement | enhancement, % at 2 µM | 0.66% of 360,000 active | AID 493056; in the data active = enhancement above about 30%; note: 0% is about no effect
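TRHR-expressing cells loaded with fluo-8 calcium dye were read kinetically (ex 480/em 530) during compound addition, then stimulated with an EC20 of TRH (10 nM final). Enhancement of the Gq-mediated intracellular calcium response was scored.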
D1 potentiator – human D1 dopamine receptor positive modulation; P21728; HEK293 TREx D1 cells, calcium flux, dopamine EC20 potentiation; potentiation, % at 10 µM; 0.036% of 360,000 active; AID 504651; in the data active = potentiation above about 30%; note: 0% is about no effect
Target sequence (P21728 whole entry, looked up): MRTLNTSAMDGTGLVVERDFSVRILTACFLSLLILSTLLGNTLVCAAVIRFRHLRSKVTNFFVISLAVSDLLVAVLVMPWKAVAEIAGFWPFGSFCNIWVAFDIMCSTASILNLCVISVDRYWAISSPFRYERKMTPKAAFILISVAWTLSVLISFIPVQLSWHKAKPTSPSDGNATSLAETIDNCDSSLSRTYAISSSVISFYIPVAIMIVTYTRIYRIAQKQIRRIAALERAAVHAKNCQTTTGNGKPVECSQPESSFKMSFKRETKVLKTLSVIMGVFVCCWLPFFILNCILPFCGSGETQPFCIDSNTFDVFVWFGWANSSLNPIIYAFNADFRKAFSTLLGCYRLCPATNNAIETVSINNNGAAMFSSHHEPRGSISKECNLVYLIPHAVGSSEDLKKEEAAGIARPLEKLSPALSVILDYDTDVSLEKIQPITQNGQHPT
TRHR ag – activates the human TRH receptor; 0.18% of 360,000 active; AID 493084; TRHR cells, calcium flux fluo-8, FDSS agonist mode; P34981; activation, % at 2 µM; note: 0% is about no effect
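Fluo-8-loaded TRHR cells; 10 s baseline, compound added, kinetic Ca2+ fluorescence read 1/s, agonist mode.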
D1 antag – human D1 dopamine receptor antagonism | HEK293 TREx D1 cells, calcium flux, dopamine EC80; active compounds read low | activity change, negative = inhibition, % at 10 µM | P21728 | 3.2% of 360,000 active; in the data active = activity change below about -30%; note: % is set by controls: 0 for no effect and ±100 for the full control effect
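Antagonism measured as reduced calcium response to an EC80 dopamine addition following 180 s compound pre-read; cells were inducible HEK293 Trex D1 plated overnight at 30 C, read kinetically at 1 cycle/sec.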
D1 ag – human D1 receptor agonism. P21728. HEK293 T-REx D1 cells, calcium flux, agonist mode. activation, % at 2 µM. 1% of 360,000 active; note: 0% is about no effect
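Inducible HEK293 T-REx D1 cells, force-coupled to calcium signalling, were plated at 4000 cells/well with tetracycline and held overnight at 30 C. After no-wash calcium dye loading, compound-evoked calcium rise over 180 s flagged agonists.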
* = called active by the depositor; nt = not tested or not shown. Cut-off read from the data, not from the text of the source, unless noted: active = activation above about 30%; inactive = the rest.

SMILES	TRHR PAM	D1 potentiator	TRHR ag	D1 antag	D1 ag
COc1ccccc1CNC(=O)CSc1nc2nc(C)c(Cc3ccccc3C)c(C)n2n1	-2	0	0	-3	11
COc1ccc(C(=O)Nc2ccc3oc(-c4cc(Cl)ccc4Cl)nc3c2)cc1Br	4	0	-1	-1	3
CCOC(=O)Cn1c(C(=O)OCC)cc2sccc21	13	-6	-2	-30*	2
CC1CN(C(=O)N2CCC(C(=O)NCCCc3ccccc3)CC2)c2ccccc2O1 (centres undefined)	-1	-4	0	8	5
O=c1c(/C=C(\O)c2ccc(F)cc2)nc2ccccc2n1-c1ccccc1	-8	8	76*	5	159*
CCOc1ccc(CN2CCN(CC(O)Cn3c4ccccc4c4ccccc43)CC2)cc1 (centres undefined)	0	-2	1	-6	16
CCOC(=O)c1ccc(N2CCN(c3cc(Cl)ccc3C)CC2)c(NC(=O)Nc2cccc(OC)c2)c1	-2	0	0	-3	3
COC(=O)c1scc(-c2ccc(C)cc2)c1S(=O)(=O)N1CCN(c2ccc(C(C)=O)cc2)CC1	-8	-5	1	2	5
COc1ccc(CNC(=O)c2ccc(-c3nc(CSc4ccc(C)cc4)c(C)o3)cc2)c(OC)c1	4	-3	-1	0	6
CCC(Nc1ccc(-c2nc(-c3ccccn3)no2)cc1[N+](=O)[O-])c1ccccc1 (centres undefined)	-1	3	1	3	12
CCCCCOC(=O)C1=C(C)NC(=O)NC1c1ccc(N(C)C)cc1 (centres undefined)	1	0	0	29	2
COc1ccc(-n2c3c(cc(-c4nc(-c5ccc(Cl)cc5)cs4)c2=O)C(=O)CC(C)(C)C3)cc1Cl	-3	2	0	2	2
COCCN1Cc2cccc(C(=O)Nc3ccc(C)cc3C)c2C1=O	10	2	0	1	4
Cc1c(NC(=O)Nc2ccc3c(c2)OCO3)cccc1[N+](=O)[O-]	-1	-10	1	-44*	14
Cc1cccc(NC(=O)c2ccc(-n3cnc4cccnc43)cc2)c1C	1	-3	0	1	0
CCCn1c(CCC(=O)Nc2ccc(C)c(Cl)c2)nc2cccnc21	-3	-2	-1	-2	-2
COc1cc(CNCc2ccccn2)ccc1OCc1c(Cl)cccc1Cl	6	3	0	5	41*
Cc1cccc(NC(=O)CN2C(=O)C(c3ccc(F)cc3)=NC23CCCCCC3)c1C	2	-1	1	-12	2
Cc1ccc(S(=O)(=O)N(CC(=O)Nc2ccc3c(c2)OCO3)c2ccc(C)c(Cl)c2)cc1	15	0	-1	3	0
Cn1c(=O)c(NC2CCCCC2)c2c3c(cccc31)C(=O)c1ccccc1-2	5	-4	219*	-68*	455*
Cc1cccc(N2CCN(S(=O)(=O)c3ccc4c(c3)NC(=O)C(C)S4)CC2)c1C (centres undefined)	0	1	0	16	5
O=C(Nc1ccc(Cl)c(Cl)c1)C1CCCCC1	-7	-8	0	-32*	8
Cc1cccc2c1-c1sc(C(=O)NCCCN3CCCC(C)C3)cc1CO2 (centres undefined)	0	-19	1	-51*	19
Cc1ccc(C(C(=O)NC2CCCC2)N(Cc2ccco2)C(=O)CCC(=O)Nc2cc(C)on2)cc1 (centres undefined)	-1	-5	0	-32*	2
Cn1cccc1/C=N\NC(=O)C1COc2ccccc2O1 (centres undefined)	-5	-10	0	-38*	1
COc1ccc(CC(CC(=O)O)C(=O)Nc2ccc(Cl)c(Cl)c2)cc1 (centres undefined)	0	14	0	-31*	-1
Cc1cccc(/C=C(\C#N)c2nc3ccccc3c(=O)[nH]2)c1	-1	-3	2	-19	6
COC(=O)CCCC(=O)N1CCCC(C(=O)c2ccccc2SC)C1 (centres undefined)	1	-5	-1	-20	3
Oc1c(C=Nc2cccnc2)sc2ccccc12	-1	4	1	9	5
O=C1NC(=O)/C(=C/c2ccc(-c3cc(C(=O)O)ccc3Cl)o2)S1	-14	0	0	-45*	0
